In ChEMBL document CHEMBL3988442, “University of Dundee, Small-Polar-MMV Screening Library” (2021) one finds Percent Effect data, which are given here for eight molecules.

For some assays here: Entries with a potency or affinity are not part of this list.

Parameters in all cases: scale not given: direction of the effect not stated beside the values
In experiment [1] the target is Protein translocase subunit SecA (Escherichia coli (strain K12)) (UniProt P10408). Description: Assay to Identify E. coli SecA ATPase Inhibitors. It is filed as functional. Conditions: 30 µM.
Chain of Protein translocase subunit SecA (Escherichia coli (strain K12)) (P10408 whole entry): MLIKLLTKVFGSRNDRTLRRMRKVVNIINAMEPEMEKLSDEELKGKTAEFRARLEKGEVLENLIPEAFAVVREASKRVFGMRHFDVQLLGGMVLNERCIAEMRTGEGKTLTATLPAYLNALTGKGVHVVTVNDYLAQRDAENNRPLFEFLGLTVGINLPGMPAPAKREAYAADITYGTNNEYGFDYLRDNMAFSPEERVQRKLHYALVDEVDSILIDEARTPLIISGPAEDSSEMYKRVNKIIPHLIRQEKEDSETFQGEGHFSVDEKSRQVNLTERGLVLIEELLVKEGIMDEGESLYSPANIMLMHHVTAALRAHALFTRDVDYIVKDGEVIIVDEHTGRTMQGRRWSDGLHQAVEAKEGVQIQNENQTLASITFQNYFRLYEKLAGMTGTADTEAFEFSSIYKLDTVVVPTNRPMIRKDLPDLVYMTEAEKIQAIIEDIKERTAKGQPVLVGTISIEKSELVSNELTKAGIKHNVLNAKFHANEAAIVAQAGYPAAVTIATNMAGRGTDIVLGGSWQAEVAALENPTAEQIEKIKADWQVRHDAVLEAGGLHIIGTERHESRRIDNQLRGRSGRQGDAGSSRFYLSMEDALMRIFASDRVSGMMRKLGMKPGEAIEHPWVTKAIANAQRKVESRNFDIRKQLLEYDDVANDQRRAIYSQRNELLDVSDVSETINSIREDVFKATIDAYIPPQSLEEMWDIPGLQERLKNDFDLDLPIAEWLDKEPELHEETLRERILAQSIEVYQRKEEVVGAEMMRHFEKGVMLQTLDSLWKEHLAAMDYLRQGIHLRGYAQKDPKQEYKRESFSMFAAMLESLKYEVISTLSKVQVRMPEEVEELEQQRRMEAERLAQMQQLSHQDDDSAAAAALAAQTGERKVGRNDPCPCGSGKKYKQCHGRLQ
Experiment [2] deals with T1, Ubiquitin-activating enzyme e1, putative (Leishmania donovani (strain BPK282A1)) (UniProt E9BSI1).
T1 sequence (whole entry): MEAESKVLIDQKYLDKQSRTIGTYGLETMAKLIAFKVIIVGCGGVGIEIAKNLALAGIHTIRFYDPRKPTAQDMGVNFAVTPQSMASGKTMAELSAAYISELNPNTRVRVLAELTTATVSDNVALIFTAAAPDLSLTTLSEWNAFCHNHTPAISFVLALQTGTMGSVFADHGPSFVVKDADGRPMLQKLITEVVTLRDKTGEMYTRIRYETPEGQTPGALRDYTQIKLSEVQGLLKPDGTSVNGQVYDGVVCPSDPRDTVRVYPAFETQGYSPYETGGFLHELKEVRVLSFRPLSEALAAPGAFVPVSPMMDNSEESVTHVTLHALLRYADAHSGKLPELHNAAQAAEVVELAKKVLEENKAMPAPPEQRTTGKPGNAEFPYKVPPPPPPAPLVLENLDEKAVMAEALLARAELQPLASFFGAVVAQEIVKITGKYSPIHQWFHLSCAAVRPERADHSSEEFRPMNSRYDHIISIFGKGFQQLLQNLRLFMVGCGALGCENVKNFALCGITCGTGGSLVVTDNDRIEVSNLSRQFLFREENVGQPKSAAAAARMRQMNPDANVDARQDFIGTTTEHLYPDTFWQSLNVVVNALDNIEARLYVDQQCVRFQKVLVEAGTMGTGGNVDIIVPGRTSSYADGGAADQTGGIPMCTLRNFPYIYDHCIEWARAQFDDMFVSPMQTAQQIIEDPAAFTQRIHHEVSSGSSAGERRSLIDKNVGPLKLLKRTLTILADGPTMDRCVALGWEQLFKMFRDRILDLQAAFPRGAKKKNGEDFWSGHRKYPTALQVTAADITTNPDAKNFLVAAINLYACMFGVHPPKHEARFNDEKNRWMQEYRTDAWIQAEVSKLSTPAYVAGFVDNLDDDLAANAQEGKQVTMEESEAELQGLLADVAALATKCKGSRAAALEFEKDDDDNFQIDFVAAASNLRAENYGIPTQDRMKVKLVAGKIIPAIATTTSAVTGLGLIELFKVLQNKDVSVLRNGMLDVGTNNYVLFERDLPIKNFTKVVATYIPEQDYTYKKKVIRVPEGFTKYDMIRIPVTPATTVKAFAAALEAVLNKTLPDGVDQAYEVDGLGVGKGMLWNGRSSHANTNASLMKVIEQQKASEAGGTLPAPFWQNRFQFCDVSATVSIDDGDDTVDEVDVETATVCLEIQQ
Description: Leishmania donovani Ubiquitin Activating Enzyme (LdE1). Conditions: 30 µM. The experiment is classed as functional.

The target in experiment [3] is Sialic acid-binding Ig-like lectin 9 (Homo sapiens) (UniProt Q9Y336). The experiment is described as follows: Hs-Siglec9 ALPHAscreen SOP 20170721. Conditions: 10 µM. Background: Alpha assays give light when donor and acceptor beads are brought close together.
Chain of Sialic acid-binding Ig-like lectin 9 (Homo sapiens) (Q9Y336 whole entry): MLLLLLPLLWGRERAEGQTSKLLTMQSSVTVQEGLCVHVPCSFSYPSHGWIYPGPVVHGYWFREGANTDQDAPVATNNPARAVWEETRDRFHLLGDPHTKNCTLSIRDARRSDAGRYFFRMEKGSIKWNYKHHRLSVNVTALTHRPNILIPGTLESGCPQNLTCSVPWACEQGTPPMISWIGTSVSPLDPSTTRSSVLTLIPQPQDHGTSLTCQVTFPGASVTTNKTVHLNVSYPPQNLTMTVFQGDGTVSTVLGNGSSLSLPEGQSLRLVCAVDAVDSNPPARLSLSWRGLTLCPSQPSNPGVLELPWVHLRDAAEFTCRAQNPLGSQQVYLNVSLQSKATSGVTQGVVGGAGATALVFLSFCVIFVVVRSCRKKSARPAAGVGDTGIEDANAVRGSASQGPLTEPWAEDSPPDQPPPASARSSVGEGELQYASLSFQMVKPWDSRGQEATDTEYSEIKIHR
Experiment [4] has as its system Trypanosoma cruzi. The experiment is described as follows: Trypanosoma cruzi phosphomannomutase and mannose-1-phosphate guanylyltransferase assay. It is filed as functional. Conditions: 10 µM.
Experiment [5] addresses T2, Arginase-2, mitochondrial (Homo sapiens) (UniProt P78540).
T2 sequence (whole entry): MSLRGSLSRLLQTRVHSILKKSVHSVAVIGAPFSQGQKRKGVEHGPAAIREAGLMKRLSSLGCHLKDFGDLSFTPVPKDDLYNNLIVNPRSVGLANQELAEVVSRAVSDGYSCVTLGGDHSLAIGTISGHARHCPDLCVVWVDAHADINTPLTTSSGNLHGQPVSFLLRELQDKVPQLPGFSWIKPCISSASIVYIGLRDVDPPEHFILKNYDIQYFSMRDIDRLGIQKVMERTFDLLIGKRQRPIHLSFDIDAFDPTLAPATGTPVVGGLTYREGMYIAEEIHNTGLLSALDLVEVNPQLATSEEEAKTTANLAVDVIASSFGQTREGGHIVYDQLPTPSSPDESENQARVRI
Description: in vitro enzyme assay to detect the production of urea directly proportional to the activity of Arginase II. Also: in the data most compounds retested in dose-response had high values. The experiment is classed as functional. Conditions: 33.3 µM.

Experiment [6] deals with T3, Proteasome subunit beta (Trypanosoma cruzi) (UniProt O96673).
T3 sequence (whole entry): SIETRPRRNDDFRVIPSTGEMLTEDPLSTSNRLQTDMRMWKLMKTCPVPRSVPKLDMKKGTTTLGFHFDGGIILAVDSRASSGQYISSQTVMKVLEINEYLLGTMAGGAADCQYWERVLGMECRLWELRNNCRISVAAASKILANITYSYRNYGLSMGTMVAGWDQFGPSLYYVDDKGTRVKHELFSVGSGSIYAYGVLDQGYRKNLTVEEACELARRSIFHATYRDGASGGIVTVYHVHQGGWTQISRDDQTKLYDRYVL
Description: Trypanosoma cruzi proteasome chymotrypsin-like activity (TcProtChymo) assay. Also: in the data most compounds retested in dose-response had high values. It is filed as functional. Conditions: 9.37 µM.

Experiment [7] is filed under the species Homo sapiens. The experiment is described as follows: To identify inhibition of the IFN signalling (Jak-Stat) pathway via expression of an eGFP reporter gene under the control of an IFN-stimulated response element (ISRE) containing MxA promoter. It is filed as functional. Conditions: 30 µM.
Experiment [8] addresses T4, Tyrosyl-tRNA synthetase, putative (Trypanosoma cruzi (strain CL Brener)) (UniProt Q4DSP6).
T4 sequence (whole entry): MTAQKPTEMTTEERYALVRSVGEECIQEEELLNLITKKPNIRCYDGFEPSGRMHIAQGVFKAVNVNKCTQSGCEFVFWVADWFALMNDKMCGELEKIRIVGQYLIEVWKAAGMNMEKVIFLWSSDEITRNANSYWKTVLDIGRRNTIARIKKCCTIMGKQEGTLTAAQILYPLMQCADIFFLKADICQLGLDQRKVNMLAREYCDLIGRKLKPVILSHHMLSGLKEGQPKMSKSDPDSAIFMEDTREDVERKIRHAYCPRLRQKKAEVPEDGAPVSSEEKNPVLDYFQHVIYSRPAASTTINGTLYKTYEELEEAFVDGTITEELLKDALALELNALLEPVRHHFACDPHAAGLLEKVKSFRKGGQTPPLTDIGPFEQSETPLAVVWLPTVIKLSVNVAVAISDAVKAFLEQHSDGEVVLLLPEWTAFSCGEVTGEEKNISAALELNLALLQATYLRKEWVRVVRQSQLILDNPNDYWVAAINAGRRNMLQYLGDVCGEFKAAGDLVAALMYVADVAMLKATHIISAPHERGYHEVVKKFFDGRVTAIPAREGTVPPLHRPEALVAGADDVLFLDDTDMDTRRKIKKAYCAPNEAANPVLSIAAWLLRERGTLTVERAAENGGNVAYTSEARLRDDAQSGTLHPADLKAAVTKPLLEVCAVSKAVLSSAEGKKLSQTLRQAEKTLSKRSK
The experiment is described as follows: Trypanosoma cruzi tyrosyl tRNA synthetase (TcYRS) _High Tyrosine SOP. Also: in the data most compounds retested in dose-response had high values. It is filed as functional. Conditions: 30 µM.

For experiment [9], the target named is T4, Tyrosyl-tRNA synthetase, putative (Trypanosoma cruzi (strain CL Brener)). Description: Trypanosoma cruzi tyrosyl tRNA synthetase (TcYRS) SOP. It is filed as functional. Conditions: 30 µM.
In experiment [10] the target is Chromo domain-containing protein 1 (Saccharomyces cerevisiae (strain ATCC 204508 / S288c) (Baker's yeast)) (UniProt P32657). The experiment is described as follows: ScCHD-1 Enzyme Inhibition Assay. Also: in the data most compounds retested in dose-response had high values. The experiment is classed as functional. Conditions: 30 µM.
Chain of Chromo domain-containing protein 1 (Saccharomyces cerevisiae (strain ATCC 204508 / S288c) (Baker's yeast)) (P32657 whole entry, the tested form may be a part): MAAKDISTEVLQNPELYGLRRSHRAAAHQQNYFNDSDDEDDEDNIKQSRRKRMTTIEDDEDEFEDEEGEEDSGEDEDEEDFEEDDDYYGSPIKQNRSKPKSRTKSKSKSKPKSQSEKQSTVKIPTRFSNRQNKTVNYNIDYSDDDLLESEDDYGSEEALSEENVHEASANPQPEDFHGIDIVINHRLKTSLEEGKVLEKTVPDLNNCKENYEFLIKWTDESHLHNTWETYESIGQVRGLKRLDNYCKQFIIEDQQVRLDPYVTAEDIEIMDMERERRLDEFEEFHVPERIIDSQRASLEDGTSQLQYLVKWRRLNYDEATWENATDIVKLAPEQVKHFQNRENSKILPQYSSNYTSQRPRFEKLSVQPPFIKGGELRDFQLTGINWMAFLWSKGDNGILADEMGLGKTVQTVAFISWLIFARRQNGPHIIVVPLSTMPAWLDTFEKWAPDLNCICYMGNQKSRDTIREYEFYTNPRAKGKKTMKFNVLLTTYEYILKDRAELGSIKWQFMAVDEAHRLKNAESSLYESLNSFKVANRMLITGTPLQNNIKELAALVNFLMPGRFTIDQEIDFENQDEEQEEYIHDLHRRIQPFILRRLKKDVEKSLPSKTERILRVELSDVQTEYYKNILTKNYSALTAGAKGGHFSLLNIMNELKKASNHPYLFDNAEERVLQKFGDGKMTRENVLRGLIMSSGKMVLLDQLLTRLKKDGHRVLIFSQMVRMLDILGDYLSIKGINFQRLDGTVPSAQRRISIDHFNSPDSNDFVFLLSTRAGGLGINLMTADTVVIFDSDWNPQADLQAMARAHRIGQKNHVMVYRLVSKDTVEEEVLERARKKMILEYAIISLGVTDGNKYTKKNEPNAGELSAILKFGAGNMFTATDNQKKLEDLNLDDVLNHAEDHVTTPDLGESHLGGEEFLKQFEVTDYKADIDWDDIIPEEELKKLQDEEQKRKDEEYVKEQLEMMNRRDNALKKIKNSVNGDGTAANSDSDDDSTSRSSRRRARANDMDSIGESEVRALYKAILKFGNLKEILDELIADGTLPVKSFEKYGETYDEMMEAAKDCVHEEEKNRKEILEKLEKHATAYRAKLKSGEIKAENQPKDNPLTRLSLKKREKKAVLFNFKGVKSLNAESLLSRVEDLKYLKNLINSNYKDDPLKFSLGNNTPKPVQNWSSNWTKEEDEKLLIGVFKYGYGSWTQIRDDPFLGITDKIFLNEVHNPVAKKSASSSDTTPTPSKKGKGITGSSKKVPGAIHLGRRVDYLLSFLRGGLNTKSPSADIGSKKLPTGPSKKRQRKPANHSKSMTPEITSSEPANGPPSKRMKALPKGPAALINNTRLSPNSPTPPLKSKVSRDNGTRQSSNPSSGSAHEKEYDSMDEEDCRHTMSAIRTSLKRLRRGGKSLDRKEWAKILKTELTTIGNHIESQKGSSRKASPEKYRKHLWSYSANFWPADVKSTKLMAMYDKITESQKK

As to `COc1ccc(CNC(=O)N2CCC(Cc3cnn(C)c3)C2)cc1C` (stereo not given), the Percent Effect in experiment [1] was -1.91%; in experiment [2], 7.69%; in experiment [3] it was -4.56%; in [4], 8.36%; in experiment [5], 4.92%; in experiment [6], 11.2%. For the same molecule, the Percent Effect is 10.9% in [7], 0.478% in experiment [8], 13.2% in [9] and -4.08% in experiment [10].
In the case of `O=C(NCCC1=CCCCC1)C1CCCN(c2ccc3nncn3n2)C1` (stereo not given), the Percent Effect was -2.76% in experiment [1]; 8.11% in experiment [2]; 3.56% in experiment [3]; -0.291% in experiment [4]; -9.44% in experiment [5]; 13.5% in experiment [6]. In addition, the Percent Effect in experiment [7] is -5.74%; in experiment [8], 3.72%; in experiment [9], 12.2%; in [10] it was -1.71%.
Consider `Cc1cc(C(=O)NC2CCc3nc(C)cn3C2)[nH]n1` (stereo not given), for which the Percent Effect in experiment [1] is -3.96%; in [2], 2.67%; in experiment [3], 4.26%; in experiment [4], -0.803%; in experiment [5] it was 1.77%; in experiment [6] it was 5.68%. For the same molecule, the Percent Effect in experiment [7] is 3.16%; in [8] it was 3.68%; in [9], 5.13%; in experiment [10], -7.74%.
In the case of `Cc1cc(C)n(C2CCCN(C(=O)c3c(C)c(C)n[nH]c3=O)C2)n1` (stereo not given), the Percent Effect in [1] was -1.62%; in [2], 8%; in [3] it was 4.21%; in experiment [4], -4.62%; in experiment [5], 0.887%; in [6], 4.16%. The Percent Effect in experiment [7] is 17.4%; in experiment [8], 1.58%; in experiment [9] it was 2.56%; in experiment [10] it was -4.78%.
Turning to `COCCc1noc(CN2CCCCC2Cn2nc(C)cc2C)n1` (stereo not given), the Percent Effect was -2.9% in experiment [1]; -2.6% in experiment [2]; 13.8% in [3]; -1.68% in experiment [4]; 2.25% in experiment [5]; -3.51% in [6]. The Percent Effect in experiment [7] is -5.82%; in experiment [8] it was 0.98%; in [9], 7.06%; in experiment [10], 9%.
Regarding `CN1CCN(CC2CC2)C(=O)c2cnc(N3CCCC3)nc21`, the Percent Effect in [1] was -7.66%; in experiment [2], 0%; in [3], 1.44%; in experiment [4], -1%; in experiment [5], -4.88%; in experiment [6] it was 4.16%. In addition, the Percent Effect in experiment [7] is 8.07%; in experiment [8] it was -4.74%; in [9] it was -10.3%; in experiment [10] it was -11.6%.
On to `CCc1nc(C)c(C(=O)NCCN2CCC(C)CC2)s1`, for which the Percent Effect in [1] was -2.31%; in experiment [2], -2.6%; in [3], 7.15%; in [4], -4.1%; in experiment [5], -2.25%; in [6] it was -6.84%. The Percent Effect in [7] is 9.62%; in [8], 0.98%; in experiment [9], 11.8%; in experiment [10] it was -2.04%.
On to `O=c1cc(Cn2cncn2)nc2n1CCCN(CC1CC1)C2`, for which the Percent Effect in [1] was -4.98%; in [2], 11.7%; in experiment [3], -1.33%; in experiment [4] it was 1.27%; in experiment [5], -1.22%; in [6], 9.09%. Besides, the Percent Effect in [7] was -6.93%; in experiment [8], 3.68%; in experiment [9], 5.13%; in experiment [10], -4.01%.
